Source: PubChem BioAssay
Active and inactive are the calls of the source.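 How the source made its calls, unless noted: active means inhibition at or above 50% at 10 µM; inactive means inhibition below 50%.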

Key:
[1] = inhibitors of TNFa-induced NFkB p65 translocation, primary screen, imaging, HUVEC, MLSMR starter and 10KST1 sets (AID 438;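 active means inhibition above 20% together with a positive visual image hit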;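 further: compound added about 3h40 before a 20 min TNFalpha stimulation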;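 on inhibition: signal is the nuclear over cytoplasmic p65 intensity ratio per well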); conditions: HUVEC TNFa-induced p65 nuclear translocation; cell count: measured here: nuclei count (cytotoxicity indicator), at 2.08 µM; inhibition: at 2 µM, stronger effect = higher value, 0% TNFa-plus-vehicle, 100% no-TNFa wells
[2] = inhibitors of mutant huntingtin aggregation, primary screen, imaging, exon1htt(103Q)mCFP cells, high-content imaging (AID 483;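 active means visual image review flags a hit and inhibition of aggregation exceeds 20%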;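 further: compound exposure lasted 3 days before fixation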;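 on nuclei count: percent of the per-plate median nuclei count of sample wells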); conditions: exon1htt(103Q)mCFP cell line, aggregate imaging, at 2 µM; inhibition of aggregation: stronger effect = higher value; nuclei count: measured here: cell count, toxicity
[3] = inhibitors of E-selectin induction by TNFa, primary screen, imaging, HUVEC, immunofluorescence, MLSMR starter and 10KST1 sets (AID 487;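 active means visually confirmed hit in the image check and inhibition above 20%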;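 on inhibition: signal is fraction of cell area covered by stained E-selectin grains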;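 on nuclei count: 100% = median nuclei count of all wells on the same plate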); conditions: HUVEC TNFalpha-induced E-selectin immunofluorescence imaging, at 2 µM; inhibition: stronger effect = higher value; nuclei count: measured here: cell number, toxicity
[4] = biological target: Voltage-gated potassium channel subunit beta-2 (Rattus norvegicus) (UniProt P62483); assay: KvBeta enzyme negative modulators, primary screen, biochemical, NADPH fluorescence (AID 622;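 active means fluorescence slope higher than the sample average by over 3 SD, cut at about -0.22 in these data, passing the limit was not always enough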;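 further: slope of raw intensity against log time taken from 70 to 1610 s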); conditions: recombinant KvBeta, 4-cyanobenzaldehyde reduction, at 10 µM, stronger effect = higher value
[5] = biological target: Voltage-gated potassium channel subunit beta-2 (Rattus norvegicus) (UniProt P62483); assay: KvBeta positive modulators, primary screen, biochemical, NADPH fluorescence (AID 623;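 active means NADPH fluorescence slope more negative than the mean of all samples by about 3 SD, 99.7% confidence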;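 further: fluorescence intensity change per second fitted from 20 to 320 s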); conditions: Recombinant KvBeta, NADPH fluorescence decrease slope, 10 min; at 10 µM; stronger effect = lower value
[6] = biological target: Alpha-2C adrenergic receptor (Homo sapiens) (UniProt P18825); assay: modulators of alpha2C/GIRK thallium flux, primary screen, cell-based, HEK293 alpha2C/GIRK1/2 (AID 624;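 active means fluorescence slope after compound addition differing from the mean of all screened samples at 99.7% confidence, in either direction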;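 further: slope of fluorescence ratio to pre-addition baseline per second over 15 to 24 s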); conditions: thallium flux BTC fluorescence, at 10 µM, actives lie on both sides
[7] = inhibitors of Sendai virus-induced IRF3 signaling, primary screen, TLR/RLR signaling modifier project, cell-based, Sendai virus stimulus, luciferase, 10K MLSCN set (AID 602276); conditions: HEK293 RL24 IRF3 luciferase reporter, at 10 µM, stronger effect = higher value;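 further: firefly luciferase from ISG56 promoter only with Renilla not read in this screen; 0% = Sendai virus plus DMSO and 100% = medium plus DMSO without virus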
[8] = inhibitors of poly I:C-induced TLR3 signaling, primary screen, cell-based, poly I:C stimulus, luciferase, 10K MLSCN set (AID 602277;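 active means inhibition of the reporter signal at or above 50%; inactive means inhibition below 50%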); conditions: HEK293-TLR3 RL24 IRF3 luciferase reporter, at 10 µM, stronger effect = higher value

Sequence of Alpha-2C adrenergic receptor (Homo sapiens) (P18825 whole entry, looked up): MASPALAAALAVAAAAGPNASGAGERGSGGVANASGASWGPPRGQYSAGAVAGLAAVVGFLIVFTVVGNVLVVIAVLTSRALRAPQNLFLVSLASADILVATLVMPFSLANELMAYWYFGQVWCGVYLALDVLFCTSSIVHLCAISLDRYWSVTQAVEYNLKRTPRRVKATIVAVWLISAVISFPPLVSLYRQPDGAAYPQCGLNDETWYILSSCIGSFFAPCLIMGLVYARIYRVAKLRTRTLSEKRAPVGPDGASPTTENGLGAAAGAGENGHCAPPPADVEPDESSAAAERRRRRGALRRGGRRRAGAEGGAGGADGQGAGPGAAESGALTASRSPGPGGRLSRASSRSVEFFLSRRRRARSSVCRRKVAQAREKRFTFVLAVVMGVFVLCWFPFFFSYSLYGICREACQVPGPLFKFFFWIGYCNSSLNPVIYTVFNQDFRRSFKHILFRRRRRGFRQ
Sequence of Voltage-gated potassium channel subunit beta-2 (Rattus norvegicus) (P62483 whole entry, looked up): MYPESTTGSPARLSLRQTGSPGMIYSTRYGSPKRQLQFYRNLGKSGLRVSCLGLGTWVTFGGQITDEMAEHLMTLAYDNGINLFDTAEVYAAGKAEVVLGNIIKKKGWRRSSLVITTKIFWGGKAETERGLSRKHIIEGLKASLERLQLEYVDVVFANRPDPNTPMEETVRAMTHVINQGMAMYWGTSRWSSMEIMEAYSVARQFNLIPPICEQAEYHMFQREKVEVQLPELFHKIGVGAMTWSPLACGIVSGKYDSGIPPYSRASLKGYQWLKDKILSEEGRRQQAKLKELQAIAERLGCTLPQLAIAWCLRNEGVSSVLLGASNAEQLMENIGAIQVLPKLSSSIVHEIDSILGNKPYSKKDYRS

Row | Compound | cell count [1] | inhibition [1] | inhibition of aggregation [2] | nuclei count [2] [%] | inhibition [3] | nuclei count [3] [%] | fluorescence slope [4] | NADPH fluorescence slope [5] | slope [6] | inhibition [7] | inhibition [8]
1 | COc1ccc(-c2nc3c(n2O)CCC/C3=N\O)cc1 | 319 | -8% (inactive) | 0.2% (inactive) | 98.1 | -2.4% (inactive) | 113 | -0.413 (inactive) | -7.6e-05 (inactive) | 0.00746 (inactive) | -16.5% (inactive) | -26.8% (inactive)
2 | O=S(=O)(c1cccs1)N1CCN(Cc2nc3ccccc3s2)CC1 | 283 | 3.3% (inactive) | -5.8% (inactive) | 99.8 | 1% (inactive) | 90.9 | -0.556 (inactive) | 3e-05 (inactive) | 0.00461 (inactive) | -3.64% (inactive) | -4.76% (inactive)
3 | CC1CCN(c2oc(-c3ccccc3F)nc2C#N)CC1 | 578 | 5% (inactive) | -3.3% (inactive) | 122 | -32.2% (inactive) | 114 | -0.411 (inactive) | 7.4e-06 (inactive) | 0.00601 (inactive) | -30.7% (inactive) | -73.4% (inactive)
4 | Cc1nnc2n(-c3ccc(Cl)cc3)c(=O)c3c4c(sc3n12)CN(C)CC4 | 386 | -5.7% (inactive) | 8.9% (inactive) | 93.3 | 22% (inactive) | 89.5 | -0.477 (inactive) | -0.000149 (inactive) | 0.00624 (inactive) | -17.3% (inactive) | -5.51% (inactive)
5 | O=C(Nc1ccccc1C(F)(F)F)c1cc(S(=O)(=O)N2CCOCC2)ccc1F | 415 | 2.8% (inactive) | 12.8% (inactive) | 62.3 | -247% (inactive) | 107 | -0.619 (inactive) | 2.6e-06 (inactive) | 0.00704 (inactive) | 8.22% (inactive) | 21.8% (inactive)
6 | CCOC(=O)N1CCN(C(=O)c2cccn3c(=O)c4sccc4nc23)CC1 | 502 | 1.1% (inactive) | -5.5% (inactive) | 102 | -5.7% (inactive) | 114 | -0.0756 (inactive) | 1.5e-05 (inactive) | 0.00326 (inactive) | -8.79% (inactive) | -5.35% (inactive)
7 | CCCNS(=O)(=O)c1ccc(C(=O)NCC2CCCO2)cc1 (stereo not drawn) | 482 | 2.6% (inactive) | -16.7% (inactive) | 114 | -95.5% (inactive) | 114 | -0.529 (inactive) | -4.9e-05 (inactive) | 0.00794 (inactive) | 10.8% (inactive) | 20.7% (inactive)
8 | O=C(CN(C(=O)CCC(=O)Nc1nccs1)c1ccccc1F)NCC1CCCO1 (stereo not drawn) | 343 | -0.8% (inactive) | 6% (inactive) | 87.3 | -19.4% (inactive) | 124 | -0.609 (inactive) | -1.3e-06 (inactive) | 0.00439 (inactive) | 8.97% (inactive) | 15.4% (inactive)
9 | O=C(Nn1c(C2CC2)nc2ccccc2c1=O)c1ccco1 | 579 | -12.1% (inactive) | 9.9% (inactive) | 95.2 | -38.3% (inactive) | 116 | -0.48 (inactive) | 6.6e-05 (inactive) | 0.00689 (inactive) | 9.09% (inactive) | 23.5% (inactive)
10 | O=C1c2ccccc2S(=O)(=O)N1Cc1nnc(-c2ccccc2Br)o1 | 536 | -4.9% (inactive) | -9.2% (inactive) | 106 | 51.8% (active) | 99.5 | -0.488 (inactive) | -6e-05 (inactive) | 0.00709 (inactive) | 16.6% (inactive) | 20.8% (inactive)
11 | COCCn1nnnc1C(c1cccs1)N1CCN(c2cc(C)ccc2C)CC1 (stereo not drawn) | 203 | 11.4% (inactive) | -9% (inactive) | 84.8 | -2.6% (inactive) | 96.9 | -0.618 (inactive) | 2e-05 (inactive) | 0.00567 (inactive) | 11.1% (inactive) | 16.2% (inactive)
12 | CCN1CCN(C(CNC(=O)c2ccc3c(c2)OCO3)c2cccnc2)CC1 (stereo not drawn) | 796 | -13.5% (inactive) | 0.6% (inactive) | 98 | -10.9% (inactive) | 109 | -0.541 (inactive) | 1.4e-05 (inactive) | 0.00612 (inactive) | -18.9% (inactive) | -1.81% (inactive)
13 | CCCOc1cccc(C(=O)Nc2cc(NC(=O)c3ccco3)ccc2OC)c1 | 436 | 3.8% (inactive) | 2.3% (inactive) | 101 | 8.3% (inactive) | 105 | -0.278 (inactive) | -2.4e-05 (inactive) | 0.00685 (inactive) | 2.93% (inactive) | -15% (inactive)
14 | CN(C)S(=O)(=O)Nc1ccc(Br)cc1F | 688 | -11.1% (inactive) | 9.4% (inactive) | 103 | -24.9% (inactive) | 100 | -0.439 (inactive) | -8.8e-06 (inactive) | 0.00541 (inactive) | 8.09% (inactive) | 15.9% (inactive)
15 | COc1ccc(N2CC(C(=O)Nc3ccc(F)cc3F)CC2=O)cc1 (stereo not drawn) | 281 | -3.5% (inactive) | -30.8% (inactive) | 111 | 12% (inactive) | 104 | -0.514 (inactive) | -1.3e-05 (inactive) | 0.00428 (inactive) | 14.4% (inactive) | 20.8% (inactive)
16 | Clc1cc2c(c(Cn3cnc4ccccc43)c1)OCOC2 | 566 | 7.5% (inactive) | 11.8% (inactive) | 77.2 | 4.1% (inactive) | 89.8 | -0.595 (inactive) | -3e-05 (inactive) | 0.00307 (inactive) | 7.15% (inactive) | -9.55% (inactive)
17 | Cc1cc(C)nc(Sc2ccc3nnc(C(F)(F)C(F)(F)C(F)(F)F)n3n2)n1 | 564 | -21.1% (inactive) | -9.9% (inactive) | 115 | 4.1% (inactive) | 99.7 | -0.495 (inactive) | -3.3e-05 (inactive) | 0.00541 (inactive) | -0.722% (inactive) | 24.8% (inactive)
18 | COc1ccc(-n2ncc3c(N4CCN(c5cccc(C)c5C)CC4)ncnc32)cc1 | 589 | -4.7% (inactive) | -12.6% (inactive) | 111 | -22% (inactive) | 105 | -0.566 (inactive) | -3.6e-05 (inactive) | 0.0072 (inactive) | 5.95% (inactive) | 27.1% (inactive)
19 | CCSc1nnc(NC(=O)C2CCCN(S(=O)(=O)c3cnc[nH]3)C2)s1 (stereo not drawn) | 577 | -0.5% (inactive) | 10% (inactive) | 101 | -101% (inactive) | 125 | -0.537 (inactive) | -2.1e-05 (inactive) | 0.00708 (inactive) | 9.63% (inactive) | 21.5% (inactive)
20 | COc1ccc(Br)cc1CNC(=O)CCc1nc(-c2ccc(C)cc2)no1 | 517 | -4% (inactive) | -13.7% (inactive) | 98.4 | -2.8% (inactive) | 120 | -0.314 (inactive) | -6.4e-07 (inactive) | 0.00305 (inactive) | 15.2% (inactive) | 28.1% (inactive)
21 | NC(=O)c1ccccc1NC(=O)CN1CCOCC1 | 658 | -24.7% (inactive) | -45.9% (inactive) | 124 | -46.9% (inactive) | 105 | -0.492 (inactive) | -3.8e-05 (inactive) | 0.00501 (inactive) | 21.2% (inactive) | 20.7% (inactive)
22 | CC(C)COC(=O)NCC12C=CC(O1)C1C(=O)N(c3ccc(Cl)cc3)C(=O)C12 (stereo not drawn) | 280 | -0.5% (inactive) | -14.3% (inactive) | 104 | 5.7% (inactive) | 119 | -0.447 (inactive) | -0.000376 (inactive) | 0.005 (inactive) | -5.72% (inactive) | 0.93% (inactive)
23 | O=C(OCc1ccc2c(c1)OCO2)c1ccc(S(=O)(=O)N2CCCCC2)cc1 | 732 | 4.4% (inactive) | -6.1% (inactive) | 102 | 83.3% (active) | 87.7 | -0.415 (inactive) | -5.1e-05 (inactive) | 0.00821 (inactive) | 7.08% (inactive) | 9.8% (inactive)
24 | COC(=O)CC(C(=O)Nc1cc(C(=O)OC)cc(C(=O)OC)c1)N1CCN(C)CC1 (stereo not drawn) | 661 | -7.5% (inactive) | -3.2% (inactive) | 99.8 | -105% (inactive) | 107 | -0.547 (inactive) | -4.3e-05 (inactive) | 0.00646 (inactive) | -2.88% (inactive) | 9.86% (inactive)
25 | COc1ccc(-c2ccc(Nc3ccc(S(=O)(=O)N4CCCC4)cc3)nn2)cc1OC | 702 | -6.1% (inactive) | -4.9% (inactive) | 103 | -94.1% (inactive) | 109 | -0.601 (inactive) | -4.3e-05 (inactive) | 0.004 (inactive) | -5.55% (inactive) | -13.6% (inactive)
26 | O=C(COC(=O)CSc1nnc(-c2ccc(Cl)cc2)o1)NCc1ccc2c(c1)OCO2 | 517 | -2.4% (inactive) | 4.7% (inactive) | 123 | 9.2% (inactive) | 107 | -0.587 (inactive) | -3.7e-05 (inactive) | 0.00607 (inactive) | 8.92% (inactive) | 17.2% (inactive)
27 | CCOC(=O)C(C)(C)Sc1nc2c(cnn2-c2ccc(Cl)cc2)c(=O)[nH]1 | 623 | -5.2% (inactive) | -10.2% (inactive) | 119 | -27.2% (inactive) | 102 | -0.59 (inactive) | -5e-05 (inactive) | 0.00733 (inactive) | 9.09% (inactive) | 16.7% (inactive)
28 | Cc1ccc(S(=O)(=O)NCC(=O)N(CC(=O)NC2CCCCC2)Cc2ccco2)cc1 | 294 | 8.1% (inactive) | 12.7% (inactive) | 97.1 | -54.4% (inactive) | 110 | -0.431 (inactive) | -4.7e-05 (inactive) | 0.00754 (inactive) | 8.19% (inactive) | 20% (inactive)
